Measured values as given in a collection of fitness landscapes (doi:10.1126/science.1257360).
In all, about 140,000 sequences were measured (“enrichment ratio after two sorts for PhoP signalling”: median about 0, highest 2% from about 11 on). The list comes from a sample in which the highest values are over-represented; it also holds similar and randomly drawn sequences.

B1: PhoQ; a variant is named by its letters at X, in order, P23837 (parent)
chain: MKKLLRLFFPLSLRVRFLLATAAVVLVLSLAYGMVALIGYSVSFDKTTFRLLRGESNLFYTLAKWENNKLHVELPENIDKQSPTMTLIYDENGQLLWAQRDVPWLMKMIQPDWLKSNGFHEIEADVNDTSLLLSGDHSIQQQLQEVREDDDDAEMTHSVAVNVYPATSRMPKLTIVVVDTIPVELKSSYMVWSWFIYVLSANLLLVIPLLWVAAWWSLRPIEALAKEVRELEEHNRELLNPATTRELTSLVRNLNRLLKSERERYDKYRTTLTDLTHSLKTPLXXLQXXLRSLRSEKMSVSDAEPVMLEQISRISQQIGYYLHRASMRGGTLLSRELHPVAPLLDNLTSALNKVYQRKGVNISLDISPEISFVGEQNDFVEVMGNVLDNACKYCLEFVEISARQTDEHLYIVVEDDGPGIPLSKREVIFDRGQRVDTLRPGQGVGLAVAREITEQYEGKIVAGESMLGGARMEVIFGRQHSAPKDE

Variants of: B1
Test: enrichment ratio after two sorts for PhoP signalling (ratio (wild type AVST 3.29)); higher = more functional
Details: with PhoP (E. coli)

Variant	enrichment ratio
IQKG	≤ 0.25
SNAN	6.54
EFAY	≤ 0.25
NQTC	≤ 0.25
WIAK	≤ 0.25
SIWD	14
SITI	19.7
SQTC	20.9
SILY	≤ 0.25
KYAK	≤ 0.25
SIAK	11.2
KYTI	≤ 0.25
KYWD	≤ 0.25
IQTC	≤ 0.25
SPWD	≤ 0.25
ELMG	≤ 0.25
HETM	≤ 0.25
NFED	≤ 0.25
DCAY	≤ 0.25
KYSH	≤ 0.25
QGAE	≤ 0.25
FIVP	≤ 0.25
FWLL	≤ 0.25
PSSI	≤ 0.25
QLYR	0.63
YEWP	≤ 0.25

Variant	enrichment ratio
IVFG	≤ 0.25
STMS	15.6
SPMS	≤ 0.25
SWMS	≤ 0.25
NWMF	≤ 0.25
TGSQ	25.1
AGSQ	12.9
NGSQ	≤ 0.25
AGSR	≤ 0.25
RGSQ	≤ 0.25
AGGK	≤ 0.25
LDTG	≤ 0.25
DEHI	≤ 0.25
FAGW	≤ 0.25
HEIN	≤ 0.25
EYTQ	≤ 0.25
AQKN	≤ 0.25
SQMN	25.3
SPMN	≤ 0.25
AQMN	38.4
AIMN	5.77
STMN	2.85
YRVY	≤ 0.25
YKWQ	≤ 0.25
AEEN	≤ 0.25
AEEA	≤ 0.25

Variant	enrichment ratio
AELM	2.01
AILD	≤ 0.25
AELF	16.2
AEYN	≤ 0.25
AELD	11.4
AQQV	≤ 0.25
AEQN	21.7
AEGD	0.253
APLF	≤ 0.25
AEQV	12.7
MEFK	1.13
WLKT	≤ 0.25
LQAS	≤ 0.25
AHLW	≤ 0.25
AELA	18.7
AILW	≤ 0.25
AEWI	≤ 0.25
AELK	11.5
AEFP	≤ 0.25
AEFA	0.58
AELY	9.13
AEPA	≤ 0.25
AEFS	19
AELW	11.4
AELS	10.7
SDLA	1.18

Variant	enrichment ratio
VFRG	≤ 0.25
LTPC	≤ 0.25
YIFI	≤ 0.25
AELV	24.4
AEWN	≤ 0.25
AHGN	≤ 0.25
AEGN	12.2
AECN	6.19
AELI	30.6
AEDK	≤ 0.25
AELN	12.5
AIGN	6.31
AELP	≤ 0.25
AEHK	≤ 0.25
AVWD	≤ 0.25
EYSC	≤ 0.25
PPHG	≤ 0.25
ISCM	2.52
EMGW	≤ 0.25
YGNI	≤ 0.25
VDAC	≤ 0.25
QMES	≤ 0.25
CLVG	≤ 0.25
FPHK	≤ 0.25
WEIR	≤ 0.25
AELH	11.9

Variant	enrichment ratio
AELL	12.1
AENI	≤ 0.25
AEYR	≤ 0.25
AENS	16
MELH	6.92
QELH	≤ 0.25
GSMR	≤ 0.25
VMYM	≤ 0.25
VVSV	≤ 0.25
RPHF	≤ 0.25
TIAI	11.7
SIYY	≤ 0.25
SIAI	11.6
KYAI	≤ 0.25
TIYY	≤ 0.25
WIAI	≤ 0.25
AMAI	14.3
KMAI	≤ 0.25
NMAI	≤ 0.25
TIAT	10.2
AKAI	5.1
AIAI	12.7
VKNM	≤ 0.25
NFFL	≤ 0.25
GWNK	≤ 0.25
RLRM	≤ 0.25

Variant	enrichment ratio
RGTH	≤ 0.25
YTEG	≤ 0.25
YVMY	≤ 0.25
DNCH	≤ 0.25
GTCF	1.25
MCSA	≤ 0.25
FSEL	≤ 0.25
ANCS	2.95
ANAI	30.1
GNAI	7.21
EQHH	≤ 0.25
MSLL	13.3
MSLT	4.06
YSLL	11.4
TSLL	14
FQLL	5.35
FCLL	10.7
QPLL	≤ 0.25
NSLL	3.55
KSLL	≤ 0.25
NRLL	≤ 0.25
QFLL	≤ 0.25
FSLL	13.5
